Inconclusive results are not listed. Activity calls are given as the source filed them. The calls were made as follows: active = hit-call score of the fitted dose curve at least 0.9, where 1 is the maximum; inconclusive = response in the unintended direction; inactive = score below 0.9.
experiment: CCTE_Mundy_HCI_iCellGABA_NOG_NeuriteCount: CCTE's Neurite Outgrowth Assay in iCellGABA cells for Neurite Count, Mundy Lab
Method: CCTE_Mundy_HCI_iCellGABA_NOG is a multiplexed, cell-based-readout assay that uses iCell GABANeurons from FUJIFILM Cellular Dynamics, Inc. (FCDI), human GABAergic enriched neurons derived from induced pluripotent stem (iPS) cells, with measurements taken at 50.33 hours after chemical dosing in a microplate: 96-well plate.CCTE_Mundy_HCI_iCellGABA_NOG_NeuriteCount is one of four components of the CCTE_Mundy_HCI_iCellGABA_NOG assay. It measures neurite outgrowth related to number of neurites using High Content Imaging of fluorescently labelled markers.Data from the assay component CCTE_Mundy_HCI_iCellGABA_NOG_NeuriteCount was analyzed at the endpoint CCTE_Mundy_HCI_iCellGABA_NOG_NeuriteCount in the positive analysis fitting direction relative to DMSO as the negative control and baseline of activity. Using a type of morphology reporter, loss-of-signal activity can be used to understand developmental effects.
Exposure starts 2 hours post-plating by adding 10 ul of the working solution to 90 ul of media in the wells for a 1/10 dilution. Forty-eight hours after chemical treatment cells are fixed by direct addition of 100 ul of warm (37C) Dulbecco's phosphate buffered saline (DPBS) fixative solution containing 8% paraformaldehyde, 8% sucrose, and 0.1% of 3 mg/ml Hoechst 33342 into each well. Primary antibodies are prepared by dilution in Immunocytochemical Staining Buffer (ISB), 10X Dulbecco's PBS, 0.1% Saponin, 5% Bovine Serum Albumin, 0.5% NaN3 (Sodium Azide) and betaIII-tubulin (rabbit anti-betaIII-tubulin, 1:800) followed by Alexa Fluor-488 secondary (1:500) to label neuronal cell bodies and neurites. A Cellomics ArrayScan VTi HCS Reader is used for automated image acquisition and analysis of neurite outgrowth.

SMILES | outcome | AC50
CCOP(=O)(SC(C)CC)N1CCSC1=O (centres undefined) | inactive | –
CCOP(=O)(OCC)Oc1nc(Cl)c(Cl)cc1Cl | inactive | –
COP(=O)(OC)O/C(C)=C/C(=O)N(C)C | inactive | –
COP(=S)(OC)SCN1C(=O)c2ccccc2C1=O | – | 74.2 µM (active)
CCOP(=S)(Oc1cnc(C(C)(C)C)nc1)OC(C)C (centres undefined) | inactive | –
CCOC(=O)CC(SP(=S)(OC)OC)C(=O)OCC (centres undefined) | – | 74.1 µM (active)
CCCCSP(=O)(SCCCC)SCCCC | – | 65.2 µM (active)
CCOP(=S)(OCC)Oc1cc(C)nc(C(C)C)n1 | – | 76.5 µM (active)
CNC(=O)CSP(=O)(OC)OC | inactive | –
CCOP(=S)(OCC)SCSCC | inactive | –
CCN(CC)c1nc(C)cc(OP(=S)(OC)OC)n1 | – | 89.1 µM (active)
CCOP(=S)(OCC)SCSC(C)(C)C | – | 81.4 µM (active)
CCOC(=O)CC(SP(=O)(OC)OC)C(=O)OCC (centres undefined) | inactive | –
COP(=O)(OC)C(O)C(Cl)(Cl)Cl (centres undefined) | inactive | –
COP(=O)(OC)OC(Br)C(Cl)(Cl)Br (centres undefined) | – | 16.1 µM (active)
CCOP(=S)(OCC)OC(Cl)C(Cl)(Cl)Cl (centres undefined) | – | 29.7 µM (active)
COP(N)(=O)SC (centres undefined) | inactive | –
CCCSP(=O)(OCC)Oc1ccc(Br)cc1Cl (centres undefined) | inactive | –
COP(=O)(OC)O/C(=C\Cl)c1cc(Cl)c(Cl)cc1Cl | – | 66.5 µM (active)
CCOP(=S)(OCC)Oc1nc(Cl)c(Cl)cc1Cl | – | 30.1 µM (active)
COP(=O)(OC)OC=C(Cl)Cl | inactive | –
CCOP(=S)(OCC)Oc1ccc2c(C)c(Cl)c(=O)oc2c1 | – | 71.2 µM (active)
CNC(=O)CSP(=S)(OC)OC | inactive | –
COP(=O)(NC(C)=O)SC (centres undefined) | inactive | –

— PubChem BioAssay AID2284362 (EPA ToxCast)
